This is a sample that favours compounds with a hit; in the whole collection about 3.3% have one here.
AmpC detergent = qHTS Inhibitors of AmpC Beta-Lactamase (assay with detergent) | P00811 | AmpC hydrolysis of nitrocefin, absorbance 480 nm, 0.01% Triton | Potency, µM (doses to about 114 µM), usual class: inhibitors | 0.041% of 370,000 active | AID 485294, 2010; also: nearly all actives have a fitted effect of over 25% in size
Target sequence (P00811 whole entry, looked up): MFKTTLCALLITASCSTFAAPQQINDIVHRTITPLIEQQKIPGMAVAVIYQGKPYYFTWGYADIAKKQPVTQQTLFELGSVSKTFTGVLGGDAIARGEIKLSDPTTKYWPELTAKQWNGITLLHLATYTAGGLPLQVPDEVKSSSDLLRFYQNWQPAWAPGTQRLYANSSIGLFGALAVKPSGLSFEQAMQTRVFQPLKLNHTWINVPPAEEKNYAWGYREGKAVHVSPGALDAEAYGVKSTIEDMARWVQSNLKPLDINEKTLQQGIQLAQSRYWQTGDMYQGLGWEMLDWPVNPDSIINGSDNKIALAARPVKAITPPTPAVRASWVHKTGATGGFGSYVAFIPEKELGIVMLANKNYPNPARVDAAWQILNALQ
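AmpC (5.3 nM in the dispensed reagent) in 20 mM phosphate pH 7.0 with 0.01% (detergent screen) or 0.0001% Triton X-100 was preincubated with compounds for 15 min at room temperature. Nitrocefin was then added from an 800 uM solution, and hydrolysis was followed at 480 nm.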
Sm TGR inh = qHTS Assay for the Inhibitors of Schistosoma Mansoni Peroxiredoxins | purified TGR, DTNB reduction, TNB absorbance 405 nm | Potency, µM (doses to about 114 µM), most hits filed as inhibitors | 3% of 360,000 active | AID 485364, 2010; also: nearly all actives have a fitted effect of over 60% in size
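First, TGR (20 nM dispensed) and NADPH were mixed with compound. Second, a 15 min room-temperature incubation followed. Third, further NADPH and then DTNB were added to start the reaction. Finally, TNB absorbance was monitored kinetically.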
AmpC no deterg = qHTS Inhibitors of AmpC Beta-Lactamase (assay without detergent) | P00811 | AmpC nitrocefin hydrolysis, absorbance 480 nm, 0.0001% Triton | Potency, µM (highest dose often 57.1 µM), most hits filed as inhibitors | 0.52% of 330,000 active; also: nearly all actives have a fitted effect of over 20% in size
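20 mM phosphate pH 7.0 + 0.01% (detergent screen) or 0.0001% Triton X-100; 5.3 nM AmpC reagent; cpd preinc 15 min RT; nitrocefin (800 uM stock) to start; A480 q20 s × 4 min; Activity was normalised to no-enzyme and no-compound control wells.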
Numbers stand for hits; 0 = inactive; ? = inconclusive; - = not tested or not shown; [ ] = another dose, or the depositor's remark. Calls follow the shape of the dose curve; as a rule, active = well fitted curve in the direction sought with a large enough effect; inconclusive = small, poorly fitted or top-dose-only effect, or another doubt; inactive = no such curve, though single readings can be large; an effect the other way counts as inactive or inconclusive.

SMILES | AmpC detergent | Sm TGR inh | AmpC no deterg
CCCCCCn1c(SCCCC)nc2c1c(=O)[nH]c(=O)n2C | 0 | 0 | 0
CC(=O)N1CCc2cc(C(=O)CN3CCN(c4cccc(Cl)c4)CC3)ccc21 | ? | 25µM | 0
Cc1ccc(-c2cn3c(n2)sc2cc(C(=O)N4CCCCC4)ccc23)cc1 | 0 | 0 | -
Clc1ccc(CSc2nnc(-c3cccnc3)n2Cc2ccco2)c(Cl)c1 | 0 | 14µM | 0
COc1ccc(-c2cc(C)no2)cc1S(=O)(=O)NC1CCC(C)CC1 (stereo not drawn) | 0 | 0 | -
CSc1ccc(CCNC(=O)CCc2c(C)nc3c(c(C)nn3-c3ccccc3)c2C)cc1 | 0 | 0 | -
CCN(Cc1ccccc1)Cc1c(O)ccc2c(=O)c(-c3ccccc3OC)c(C(F)(F)F)oc12 | 0 | 0 | -
CCN(CCCNC(=O)c1nn(-c2ccc(OC)c(Cl)c2)c(=O)c2c1c1ccccc1n2C)c1ccccc1 | 0 | 0 | -
CC(=O)Nc1ccc(NC(=O)C(C)Oc2ccc(Cl)cc2Cl)cc1 (stereo not drawn) | 0 | 0 | 0[2.29 µM]
Cc1ccc(NC(=O)CCn2cccc2)cc1Cl | 0 | 35µM | 0
O=C(Nc1ccc(C(=O)N2CCN(c3cccc(Cl)c3)CC2)cc1)c1nsc2ccccc12 | 0 | 0 | -
COc1cccc(NC(=O)c2nc3nc(C)cc(C(F)F)n3n2)c1 | 0 | 0 | 45µM
CC(=O)N1CCN(C(=O)c2ccco2)CC1 | 0 | 0 | 0
O=C(COC(=O)/C=C/c1ccc(F)cc1)NCc1ccco1 | 0 | 0 | 0
COc1ccc(NC(=O)CSc2nc(-c3ccco3)nc3cc(=O)[nH]n23)cc1 | 0 | 10µM | -
CC1(C)CC(=O)C(C=NCCN2CCN(C(=O)NC34CC5CC(CC(C5)C3)C4)CC2)=C(O)C1 | 0 | 35.5µM | 0
Cc1ccc(C(=O)N2CCN3C(=O)c4ccccc4C23c2ccc(Cl)cc2)cc1 (stereo not drawn) | 0 | 0 | 0
COc1ccc(CNC(=O)CCc2nc(-c3ccc(C)cc3)no2)c(OC)c1 | 0 | 0 | -
CCCC12CN3CC(CCC)(CN(C1)C3c1ccc(OCc3ccccc3)cc1)C2=O (stereo not drawn) | 0 | 0 | -
Cc1nc2sc(C(c3ccco3)N3CC(C)OC(C)C3)c(O)n2n1 (stereo not drawn) | ? | 45µM | 0
CCOc1ccc(NC(=O)C2Cc3ccccc3N2C(=O)c2ccccc2)cc1 (stereo not drawn) | ? | 50µM | -
CC(=O)N1CCc2cc(CNC(=O)Cc3ccc(F)cc3)ccc21 | 0 | 0 | -
COc1ccc(N2C(=O)/C(=C/N(C)C)NC2=S)cc1 | 0 | 0 | 0
COc1ccccc1NC(=O)COC(=O)c1ccc(S(=O)(=O)NCc2ccco2)cc1 | 0 | ? | 0
Cc1ccc(NC(=O)c2noc3c2CCc2ccccc2-3)cc1 | 0 | 0 | 0
SMILES | AmpC detergent | Sm TGR inh | AmpC no deterg
COc1ccc(N(C(=O)c2ccc(C(C)(C)C)cc2)S(=O)(=O)c2ccc(Cl)cc2)cc1 | 0 | 0 | -
O=C(C1=C[C@@H](C2CCCCC2)C[C@@H](OCCCCO)O1)N1CCOCC1 | 0 | 0 | 0
CCOC(=O)c1cc(-c2ccccc2)n(-c2cccc(C(=O)Nc3cccc(C)c3)c2)c1C | 0 | 0 | -
CC1(C)CC2CC(C)(CN2S(=O)(=O)c2cccc(C(=O)OCC(=O)NC(N)=O)c2)C1 (stereo not drawn) | 0 | 16µM | 0
CC(C)Cc1cc(C(=O)NCCN2CCOCC2)no1 | ? | 0 | 0.5µM
CCCOc1ccc(-c2cccc(NS(=O)(=O)c3ccc(CC)cc3)c2)nn1 | 0 | 0 | -
O=C(c1ccccc1)c1ccc(C(=O)N2CCOCC2)cc1 | 0 | 0 | 0
Cc1ccccc1NCc1cccn1-c1nnc(N2CCC(C)CC2)s1 | 0 | 0 | -
Cc1ccc(CNC(=O)c2ccc3c(c2)N(Cc2cccc(Cl)c2)C(=O)CS3)cc1 | 0 | 0 | -
COc1cccc(CN2CCN(Cc3ccon3)CC2CCO)c1 (stereo not drawn) | 0 | 0 | 0
COc1ccc(-c2nc3oc4cc(OC)ccc4c(=O)c3c(=O)n2Cc2ccco2)cc1 | 0 | 20µM | 0
CN1CCN(C(=O)C2=C[C@H](c3ccccc3)C[C@H](OCc3ccc(CO)cc3)O2)CC1 | 0 | ? | 0
COCC(=O)Oc1c(Sc2ccc(C)cc2)c(C)nn1C(C)(C)C | 0 | 0 | -
CC1(C)C(=O)N(CC(=O)Nc2cccc(F)c2)c2ccc(S(=O)(=O)N3CCCCC3)cc21 | 0 | 0 | -
CC1(C)C[C@H]2C=C(C=O)[C@]3(C=O)C[C@]3(C)[C@H]2C1 | 0 | 50µM | 0
COC(=O)C1=C(C)N(Cc2ccc(OC)cc2)C(=O)/C1=C\c1ccco1 | 0 | 13µM | 0
CC1(C)CC(=O)C(C=NCCN2CCN(C(=O)Cc3ccc(F)cc3)CC2)=C(O)C1 | 0 | ? | 0
CC(=O)N1CCc2cc(C(=O)CN3CCC(C)CC3)ccc21 | 0 | 28µM | 0
O=C(CN1CCCCCC1)Nc1ccccc1Cl | 0 | 0 | 0
Cc1ccc(C)c(CN2C(=O)c3ccccc3S(=O)(=O)c3ccc(C(=O)N4CCN(c5ccccc5F)CC4)cc32)c1 | ? | 0 | -
O=C(COCc1cc(-c2cccs2)on1)NCc1cccc(Cl)c1 | 0 | 0 | -
Cc1ccc(CSCC(=O)Nc2ccc3c(c2)OCO3)cc1 | 0 | 0 | 0
CN1CCN(C(=O)C2=C[C@@H](c3csc4ccccc34)C[C@@H](OCCCCO)O2)CC1 | 0 | 45µM | 0
COc1cccc(CN2CCN(S(=O)(=O)c3ccc(Br)cc3)CC2)c1 | 0 | 0 | 0
CCOc1cc(C#N)c(NC(=O)Cn2nnc(-c3ccc(C)cc3)n2)cc1OCC | 0 | 0 | -
SMILES | AmpC detergent | Sm TGR inh | AmpC no deterg
O=C(NCc1ccco1)/C(=C/c1ccc(C(F)(F)F)cc1)c1nc2ccccc2[nH]1 | 0 | 0 | 17.8µM
COc1ccc(Cl)cc1NC(=O)CCc1c(C)nc2c(c1C)c(=O)n(C)c(=O)n2C | 0 | 0 | -
O=C(O)C1=C[C@H](c2ccc(Br)cc2)C[C@H](OCCCCO)O1 | 0 | ? | 0
CCc1ccc(NC(=O)c2ccc(F)c(S(=O)(=O)N3CCN(c4cc(C)ccc4C)CC3)c2)cc1 | 0 | 0 | -
O=C1NCCCC2c3cc(O)c4ccccc4c3OC12N1CCCCC1 (stereo not drawn) | 0 | 2µM | 0
COc1ccc(NC(=O)CSc2nc(-c3ccccc3)nc3cc(=O)[nH]n23)cc1 | 0 | 0 | -
CC(=O)Nc1ccc2nc(CN3CCN(CC=C(C)C)C(CCO)C3)ccc2c1 (stereo not drawn) | 0 | 20µM | 0
Cc1ccc(C(=O)CSc2nsc(C)c2C#N)cc1 | 0 | 0 | 0.25µM
O=C(CSc1nc(=O)[nH]c2c1CCCC2)Nc1ccccc1C(F)(F)F | 0 | 0 | -
COc1cccc(NC(=O)Cn2nnc(-c3nc(-c4ccccc4)no3)c2N)c1 | 0 | 0 | -
Cc1oc(-c2cccs2)nc1CN1CCN(Cc2ccc(F)c(F)c2)C(CCO)C1 (stereo not drawn) | 0 | 0 | 0
CN(C1CCCCC1)S(=O)(=O)c1ccc(F)c(C(=O)Nc2ccc(C(F)(F)F)cc2)c1 | 0 | 0 | -
